Laboratory results taken from PubChem BioAssay.
Entries with a potency or affinity are not part of this list. Results filed as inconclusive are left out. Active and inactive are the calls of the source. Unless noted, how the calls were made is not given here.

Assays:
[1] = PAX8 transcriptional activity inhibition in RMG-I – RMG-I cells, luciferase, cherry-pick, dose response (AID 687027;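 active means every replicate test run called active, with the signal dropping as expected and potency within twice the top valid dose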)
[2] = RMG-1 ovarian cancer cell viability loss – cherry-pick, dose response (AID 687029;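 active means signal drop whose fitted half-maximal concentration is at most twice the top valid dose, in every test run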;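 further: cells exposed to compound for 96 hours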)
[3] = IOSE-T80 viability loss, PAX8-independent line – cell-based, cherry-pick, selectivity assay for PAX8 inhibitor project, dose response (AID 687032;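 active means fitted half-maximal concentration for viability loss no higher than twice the top valid dose, in every repeat run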;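 further: cells exposed to compound for 96 h before reading; 0% = neutral control wells and -100% = 2 µM mitoxantrone kill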)
[4] = CMV-driven luciferase expression suppression in HEK293 – cell-based, luminescence, dry powder, counter-screen for Pax8 inhibitor project, dose response (AID 743020;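 active means signal-lowering compounds whose fitted half-maximal concentration is at or below twice the top tested dose in every run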;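 further: HEK293 cells stably expressing the CMV luciferase reporter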)
[5] = general cell-killing toxicity readout – plate reader, dry powder samples, cytotoxicity control for PAX8 inhibitor project, dose response (AID 743021)
[6] = IGROV1 cell killing – plate reader, dry powder samples, PAX8 inhibitor project, dose response (AID 743043);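 further: more negative means fewer viable cells or more cytotoxicity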
[7] = OVCAR-3 cell viability loss – plate reader, dry powder samples, PAX8 inhibitor project, dose response (AID 743044); settings: max activity: at 35 µM, stronger effect = lower value unless noted
[8] = toxicity toward immortalized ovarian surface epithelium – cell-based, plate reader, dry powder samples, cytotoxicity control for PAX8 inhibitor project, dose response (AID 743045);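 further: 0% = neutral control median and -100% = positive control median; more negative values mean more cell killing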
[9] = A2780 cell killing – plate reader, dry powder samples, cytotoxicity control, dose response (AID 743046);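 further: 0% = neutral control wells and -100% = cytotoxic reference compound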
[10] = OVCAR8 cell viability loss – plate reader, dry powder samples, PAX8 project, dose response (AID 743197)

CN(C)C(=O)c1cccc(-c2ccccc2[C@@H]2[C@@H](C#N)N(C(=O)C3CC3)[C@H]2CO)c1
inactive: outcome [1] | outcome [2] | outcome [3] | outcome [4] | outcome [5] | outcome [6] | max activity [7] 12.7% [at 0.26 µM, stronger effect = lower value] | outcome [8] | outcome [9] | outcome [10]

O=C(Cc1ccccn1)N[C@H]1CC[C@H](CCn2cc(-c3ccccc3)nn2)O[C@@H]1CO
inactive: outcome [1] | outcome [2] | outcome [3] | outcome [4] | outcome [5] | outcome [6] | max activity [7] -16.8% [at 16 µM, stronger effect = lower value] | outcome [8] | outcome [9] | outcome [10]

CN1CCN(C(=S)Nc2ccc(Cl)c(Cl)c2)CC1
inactive: outcome [1] | outcome [2] | outcome [4] | outcome [5]

O=C(CSc1cccc[n+]1[O-])Nc1cc(S(=O)(=O)N2CCOCC2)ccc1N1CCOCC1
inactive: outcome [1] | outcome [2] | outcome [3] | outcome [5]

O=C(Cc1ccccc1)c1ccccc1C(=O)N1CCCCC1
inactive: outcome [1] | outcome [2] | outcome [4] | outcome [5]

CCN(C(=O)COC(=O)c1ccc(S(=O)(=O)N2CCCc3ccccc32)cc1)C1CCS(=O)(=O)C1 (configuration not stated)
inactive: outcome [1] | outcome [2] | outcome [3] | outcome [5]

Cc1nn(CCO)c2nc(-c3cccs3)cc(C(F)(F)F)c12
inactive: outcome [1] | outcome [2] | outcome [3] | outcome [5]

COc1ccc(C2CC(c3ccc(Br)cc3)=NN2C(=S)Nc2ccccc2)cc1 (configuration not stated)
inactive: outcome [1] | outcome [2] | outcome [3] | outcome [5]

COc1ccc(NC(=O)c2nn(C34CC5CC(CC(C5)C3)C4)cc2[N+](=O)[O-])cc1
inactive: outcome [1] | outcome [2] | outcome [4] | outcome [5]

CCOC(=O)C1(Cc2ccc(OC)cc2)CCN(C(=O)CN2CCCCC2=O)CC1
inactive: outcome [1] | outcome [2] | outcome [3] | outcome [5]

COc1ccccc1NC1=Nc2cccc3cccc1c23
inactive: outcome [1] | outcome [2] | outcome [3] | outcome [5]

O=[N+]([O-])c1cccc(-c2nnc(-c3ccc4c(c3)OCO4)o2)c1
inactive: outcome [1] | outcome [2] | outcome [4] | outcome [5]

COc1ccc(C)cc1NC(=O)C1CCCN(S(=O)(=O)c2cccc3nonc23)C1 (configuration not stated)
inactive: outcome [1] | outcome [2] | outcome [4] | outcome [5]

Fc1ccc(CSc2ccc(-c3ccco3)nn2)cc1
inactive: outcome [1] | outcome [2] | outcome [3] | outcome [5]

Cc1cnc(NC(=O)CSc2nnc(C)n2N)s1
inactive: outcome [1] | outcome [2] | outcome [4] | outcome [5]

CC1CCN(CCOc2ccc(OCc3ccccc3)cc2)CC1
inactive: outcome [1] | outcome [2] | outcome [3] | outcome [5]

CCCCCCCCNC(=O)c1cnccn1
inactive: outcome [1] | outcome [2] | outcome [4] | outcome [5]

Cc1ccc(/C=N/NC(=O)c2ccccn2)o1
inactive: activity change, negative = inhibition [1] 80.8% [at 8 µM] | outcome [2] | outcome [3] | outcome [5]

Cc1cc(=O)oc2ccc(OC(=O)CN3C(=O)c4cccc([N+](=O)[O-])c4C3=O)cc12
inactive: outcome [1] | outcome [2] | outcome [3] | outcome [5]

O=C(/C=C/c1c(Cl)nc2ccccn12)Nc1ccc(F)cc1
inactive: outcome [1] | outcome [2] | outcome [3] | outcome [5]

COc1ccc(OCCNC(=O)/C=C/c2ccc([N+](=O)[O-])cc2)cc1
inactive: outcome [1] | outcome [2] | outcome [4] | outcome [5]

O=C(Nc1ccccc1)N1CCCCN2[C@@H](CO)[C@@H](c3ccc(C#Cc4ccccc4)cc3)[C@@H]2C1
inactive: outcome [1] | outcome [2] | outcome [4] | outcome [5]

CC(=O)Nc1ccc(C(=O)CSc2cc(C)c3cccc(C)c3n2)cc1
inactive: outcome [1] | outcome [2] | outcome [3] | outcome [5]

O=C(CCN1C(=O)/C(=C/c2ccccc2Cl)SC1=S)Nc1ccccc1C(=O)O
inactive: outcome [1] | outcome [2] | outcome [4] | outcome [5]

CCCCC1Cc2[nH]c(=S)[nH]c(=O)c2C(c2ccc(F)cc2)O1 (configuration not stated)
inactive: outcome [1] | outcome [2] | outcome [4] | outcome [5]

CCCCC(=O)N1CCN(c2ccc(OC)cc2[N+](=O)[O-])CC1
inactive: outcome [1] | outcome [2] | outcome [3] | outcome [5]

O=C(O)C1C=CC(C(=O)O)c2ccccc21 (configuration not stated)
inactive: outcome [1] | outcome [2] | outcome [4] | outcome [5]

O=C(NC1CCCCCC1)C1c2ccccc2C(=O)N1Cc1cccs1 (configuration not stated)
inactive: outcome [1] | outcome [2] | outcome [4] | outcome [5]

Cc1cccc(C(=O)Oc2ccc(/C=N/NC(=O)c3ccccc3O)cc2)c1
inactive: outcome [1] | outcome [2] | outcome [3] | outcome [5]

O=C1c2cccc3c(O)ccc(c23)C(=O)N1c1ccc(Cl)cc1
inactive: outcome [1] | outcome [2] | outcome [3] | outcome [5]

COc1ccc(O)c(C(c2c(C)[nH][nH]c2=O)c2c(C)[nH][nH]c2=O)c1
inactive: outcome [1] | outcome [2] | outcome [3] | outcome [5]

Cc1cccc(OCc2nc(-c3cccnc3)no2)c1
inactive: outcome [1] | outcome [2] | outcome [3] | outcome [5]

COc1ccc2oc(C)c(C(=O)c3ccc([N+](=O)[O-])cc3)c2c1
inactive: outcome [1] | outcome [2] | outcome [3] | outcome [5]

O=[N+]([O-])c1ccc2nc(SCc3cn4ccccc4n3)[nH]c2c1
inactive: outcome [1] | outcome [2] | outcome [3] | outcome [5]

O=C(/C=C/c1ccco1)Nc1nc(-c2ccccc2)cs1
inactive: activity change, negative = inhibition [1] 99.9% [at 8 µM] | outcome [2] | outcome [3] | outcome [5]

COc1ccc(-c2cn(CC[C@@H]3CC[C@H](NC(=O)Cc4ccccn4)[C@@H](CO)O3)nn2)cc1
inactive: outcome [1] | outcome [2] | outcome [3] | outcome [5] | outcome [6] | max activity [7] -8.11% [at 8 µM, stronger effect = lower value] | outcome [8] | outcome [9] | outcome [10]

O=C(NCC1CCCO1)C(=O)NCC(c1ccco1)N1CCN(c2ccccc2)CC1 (configuration not stated)
inactive: outcome [1] | outcome [2] | outcome [4] | outcome [5]

Nn1cnnc1N/N=C\c1ccc(-c2ccccc2[N+](=O)[O-])o1
inactive: outcome [1] | outcome [2] | outcome [4] | outcome [5]

Cc1cc(OCCCn2cnc3ccccc3c2=O)ccc1[N+](=O)[O-]
inactive: outcome [1] | outcome [2] | outcome [4] | outcome [5]

O=C(CSc1nc2ccccc2s1)NCCOc1ccccc1
inactive: outcome [1] | outcome [2] | outcome [3] | outcome [5]

COC1OC(COCc2ccccc2)C2OC(C)(C)OC2C1O (configuration not stated)
inactive: outcome [1] | outcome [2] | outcome [4] | outcome [5]

O=C(NCc1ccc(F)cc1)C1(c2cccs2)CCOCC1
inactive: outcome [1] | outcome [2] | outcome [5]

CCCCCC(=O)N/N=C(\C)c1ccc(N2CCCCC2)cc1
inactive: outcome [1] | outcome [2] | outcome [5]

CCNC(=O)C1(C)CCN(C(=O)c2ccccc2F)C1 (configuration not stated)
inactive: outcome [1] | outcome [2] | outcome [4] | outcome [5]

COc1ccc(C(C)NC(=O)c2ccc(Br)cc2)cc1OC (configuration not stated)
inactive: outcome [1] | outcome [2] | outcome [4] | outcome [5]

Cc1cc(C)c2c(c1)/C(=N/NC(=O)c1cc(C)oc1C)CCC2
inactive: outcome [1] | outcome [2] | outcome [5]

O=[N+]([O-])c1cc(-c2nnc(-c3ccccc3)o2)ccc1Oc1ccc(Cl)cc1
inactive: outcome [1] | outcome [2] | outcome [5]

O=C(Cc1ccc(F)cc1)OCC(=O)N1CCN(S(=O)(=O)c2ccc(Cl)cc2)CC1
inactive: outcome [1] | outcome [2] | outcome [4] | outcome [5]

COc1ccc(C(=O)NC(=S)NNC(=O)COc2ccccc2)cc1
inactive: outcome [1] | outcome [2] | outcome [5]

Cc1ccc2nc(-c3ccc(NC(=S)NC4CC(C)(C)NC(C)(C)C4)cc3)sc2c1
inactive: outcome [1] | outcome [2] | outcome [5]

Cc1ccc(-c2ccc([C@@H]3[C@H](CO)N4CCCCN(C(=O)Nc5cccc(F)c5)C[C@@H]34)cc2)cc1
inactive: outcome [1] | outcome [2] | outcome [4] | outcome [5] | outcome [8] | outcome [9]

Cc1ccc(-c2nc(C)sc2CC(=O)OCC(=O)Nc2cccc([N+](=O)[O-])c2)cc1
inactive: outcome [1] | outcome [2] | outcome [5]

C[C@H](CO)N1C[C@H](C)[C@@H](CN(C)C(=O)Nc2ccnc(N3CCOCC3)c2)OCc2cnnn2CCCC1=O
inactive: outcome [1] | outcome [2] | outcome [4] | outcome [5] | outcome [6] | max activity [7] 8.36% [at 0.26 µM, stronger effect = lower value] | outcome [8] | outcome [10]

CC(=O)C1=C(O)C(=O)N(CCc2ccccc2)C1c1ccccc1[N+](=O)[O-] (configuration not stated)
inactive: outcome [1] | outcome [2] | outcome [5]

Cc1nnc(N/N=C/c2cccc(C(F)(F)F)c2)n1N
inactive: outcome [1] | outcome [2] | outcome [5]

Cc1ccc(NC(=O)c2c([N+](=O)[O-])c(C(C)(C)C)nn2C)c(C)c1
inactive: outcome [1] | outcome [2] | outcome [5]

Cc1cc([N+](=O)[O-])nn1CCCC(=O)Nc1sc2c(c1C(N)=O)CCC(C)C2 (configuration not stated)
inactive: outcome [1] | outcome [2] | outcome [5]

COc1ccc(C(=O)N/N=C/c2ccc(OC(=O)c3cccs3)cc2)cc1
inactive: outcome [1] | outcome [2] | outcome [5]

O=C(O)CC(NC(=O)C1c2ccccc2Oc2ccccc21)c1ccc(OC2CCCC2)cc1 (configuration not stated)
inactive: outcome [1] | outcome [2] | outcome [4] | outcome [5]

Cc1ccc(/C=C/C(=O)N2CCN(c3cccc(C(F)(F)F)c3)CC2)cc1
inactive: outcome [1] | outcome [2] | outcome [5]

O=C(Cn1cc(C(F)(F)F)ccc1=O)Nc1ccc2c(c1)OCO2
inactive: outcome [1] | outcome [2] | outcome [4] | outcome [5]

CC(C)(C)OC(=O)[C@H](Cc1ccccc1)NC(=O)c1nc[nH]c1C(=O)N[C@@H](Cc1ccccc1)C(=O)OC(C)(C)C
inactive: activity change, negative = inhibition [1] -24.7% [at 8 µM] | outcome [2] | outcome [5]

O=C(Cc1cccs1)N/N=C/C=C/c1ccccc1
inactive: outcome [1] | outcome [2] | outcome [4] | outcome [5]

Oc1ccc(F)c2cccnc12
inactive: outcome [1] | outcome [3] | outcome [4] | outcome [5]

O=C(NNC(=O)c1cccc2ccccc12)c1cccc(F)c1
inactive: outcome [1] | outcome [2] | outcome [4] | outcome [5]

O=C(/C=C/c1ccc(Cl)cc1Cl)N1CCN(c2ccccc2[N+](=O)[O-])CC1
inactive: outcome [1] | outcome [2] | outcome [4] | outcome [5]

COc1ccc2c(c1)OC/C(=C/c1cccs1)C2=O
inactive: outcome [1] | outcome [2] | outcome [5]

CCN1CCN(c2nc(-c3cccs3)nc3ccccc23)CC1
inactive: outcome [1] | activity change, negative = inhibition [2] 16.7% [at 8 µM] | outcome [5]

OCC1CCCN(C(=S)Nc2ccc(OC(F)F)cc2)C1 (configuration not stated)
inactive: outcome [1] | outcome [2] | outcome [5]
